From the supplement of paper PMC12669032
Values without a mark were called inactive.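 The calls were made as follows: active = AUC reduced over 20% with Padj below 0.05 in at least 2 of 3 replicates; inactive = otherwise.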

Experiments:
Assay in all cases: growth AUC relative to DMSO control (median of replicates) (fraction); higher = more growth (less inhibition), active = hit call of the paper
Conditions in all cases: 20 µM; 24 h
[1] = test system: Akkermansia muciniphila
How it was run: (§1)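 Gut bacterial monocultures were grown anaerobically at 37 °C in mGAM, starting at OD600 0.05, with 20 µM compound (1% DMSO) in round-bottom 96-well plates under pierced gas-permeable seals. OD600 was read hourly for 24 h. Area under the growth curve (minimum OD set to 0) was normalised to the plate median of DMSO controls, or to row and column medians on the industrial chemical plate. The value is the median of three biological replicates grown on separate days.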

[2] = test system: Bacteroides caccae
How it was run: as §1

[3] = test system: Bacteroides clarus
How it was run: as §1

[4] = test system: Bacteroides dorei
How it was run: as §1

[5] = test system: Bacteroides stercoris
How it was run: as §1

[6] = test system: Bacteroides thetaiotaomicron
How it was run: as §1

[7] = test system: Bacteroides uniformis
How it was run: as §1

[8] = test system: Bifidobacterium longum subsp. longum
How it was run: as §1

[9] = test system: Clostridium difficile
How it was run: as §1

[10] = test system: Collinsella aerofaciens
How it was run: as §1

[11] = test system: Coprococcus comes
How it was run: as §1

[12] = test system: Escherichia coli ED1a
How it was run: as §1

[13] = test system: Escherichia coli IAI1
How it was run: as §1

[14] = test system: Eubacterium rectale
How it was run: as §1

[15] = test system: Fusobacterium nucleatum subsp. animalis
How it was run: as §1

[16] = test system: Lactobacillus gasseri
How it was run: as §1

[17] = test system: Lactobacillus paracasei
How it was run: as §1

[18] = test system: Odoribacter splanchnicus
How it was run: as §1

[19] = test system: Parabacteroides distasonis
How it was run: as §1

[20] = test system: Parabacteroides merdae
How it was run: as §1

Row | Structure (SMILES) | growth AUC [1] | growth AUC [2] | growth AUC [3] | growth AUC [4] | growth AUC [5] | growth AUC [6] | growth AUC [7] | growth AUC [8] | growth AUC [9] | growth AUC [10] | growth AUC [11] | growth AUC [12] | growth AUC [13] | growth AUC [14] | growth AUC [15] | growth AUC [16] | growth AUC [17] | growth AUC [18] | growth AUC [19] | growth AUC [20]
1 | CC(C)c1nn(C(=O)NC(C)(C)C)c(=O)n1N | 0.95 | 1.04 | 0.976 | 1.02 | 1.08 | 0.976 | 1 | 0.999 | 1 | 1.05 | 1.02 | 1.02 | 1.02 | 0.971 | 0.994 | 1.07 | 1.02 | 1 | 1 | 1.02
2 | CCc1cccc(C)c1NC(=O)C(=O)O | 0.965 | 1.01 | 0.999 | 1 | 0.999 | 0.942 | 1 | 1.02 | 0.972 | 0.983 | 0.985 | 1.02 | 1 | 0.989 | 0.981 | 0.916 | 0.969 | 0.998 | 0.982 | 1.03
3 | C#CCOc1cc(-n2nc(C(C)(C)C)oc2=O)c(Cl)cc1Cl | 1.14 | 0.977 | 0.986 | 0.951 | 0.879 | 0.932 | 0.799 (active) | 1.05 | 0.862 | 0.917 | 0.991 | 0.971 | 0.996 | 1.09 | 0.926 | 0.831 | 0.958 | 0.904 | 0.392 (active) | 0.951
4 | O=c1oc(-c2ccccc2)nc2ccccc12 | 0.96 | 1.01 | 0.984 | 0.979 | 0.955 | 0.966 | 0.971 | 0.947 | 0.994 | 0.976 | 0.996 | 0.967 | 0.946 | 0.948 | 0.935 | 0.971 | 0.915 | 0.893 | 1.05 | 0.988
5 | O=C(O)[C@@H](S)[C@@H](S)C(=O)O | 1.14 | 1.01 | 1.05 | 1.01 | 1.17 | 1.04 | 1.04 | 1.02 | 1.01 | 1.02 | 1.03 | 1.02 | 1.03 | 1.18 | 1.05 | 0.993 | 1.02 | 0.985 | 1.04 | 1.04
6 | NC(Cn1cncn1)C(=O)O (stereo not given) | 0.948 | 0.985 | 0.992 | 0.983 | 1.01 | 1 | 0.998 | 0.966 | 0.981 | 1.01 | 1.01 | 0.966 | 0.976 | 0.93 | 0.94 | 0.999 | 0.977 | 0.967 | 1.05 | 1.01
7 | CCOC(=O)Cn1c(=O)sc2cccc(Cl)c21 | 0.779 | 0.987 | 0.979 | 0.97 | 1 | 0.999 | 0.957 | 1.04 | 0.997 | 0.936 | 0.959 | 1.01 | 0.957 | 0.996 | 0.994 | 1.04 | 0.993 | 0.979 | 1.07 | 0.98
8 | O=C(O)c1ccc(Cl)cc1Cl | 0.987 | 1.03 | 0.989 | 0.994 | 0.959 | 1.01 | 0.977 | 0.699 | 0.997 | 1.02 | 1 | 0.986 | 0.993 | 0.957 | 0.891 | 0.991 | 0.994 | 1.01 | 0.984 | 0.989
9 | COc1ccc(Cl)c(Cl)c1Cl | 0.963 | 1.03 | 1.01 | 1.02 | 0.971 | 0.991 | 1 | 0.986 | 0.964 | 1.01 | 0.994 | 0.983 | 1.02 | 0.966 | 0.982 | 1.01 | 0.993 | 1.01 | 1.04 | 0.961
10 | Cc1ccc2c(c1)[C@H](Nc1nc(N)nc(C(C)F)n1)[C@@H](C)C2 (stereo not given in full) | 0.985 | 1 | 0.969 | 0.989 | 1.08 | 0.975 | 0.948 | 1.03 | 0.998 | 1.01 | 0.968 | 1.03 | 1.02 | 0.91 | 0.857 | 0.982 | 0.986 | 0.902 | 1.09 | 0.972
11 | CCC/C(=N\OCC)C1=C(O)CC(C2CCCSC2)CC1=O (stereo not given) | 1.22 | 0.946 | 1.01 | 0.936 | 0.999 | 1.04 | 0.974 | 1.04 | 1.01 | 0.993 | 1.03 | 0.988 | 1.01 | 1.14 | 1.03 | 0.907 | 0.986 | 1.01 | 0.81 | 1.04
12 | Cl.NCCO/C=C/[C@H](N)C(=O)O | 1.02 | 0.952 | 1.08 | 1.03 | 1.16 | 1 | 1.01 | 1.05 | 1.02 | 1.03 | 0.947 | 1.03 | 1.02 | 1.08 | 0.981 | 0.853 | 1.02 | 0.8 | 0.828 | 1.01
13 | CCOC(=O)/C(Cl)=C/c1cc(N2C(=O)C3=C(CCCC3)C2=O)ccc1Cl | 0.947 | 0.97 | 0.934 | 0.99 | 0.834 | 0.924 | 0.937 | 0.912 | 1.03 | 1.03 | 0.97 | 1 | 1.02 | 0.951 | 0.954 | 1.1 | 0.473 | 1.1 | 0.971 | 0.948
14 | N#Cc1cc(Cl)c(O)c(Cl)c1 | 1.12 | 1 | 1 | 0.982 | 0.935 | 0.994 | 0.947 | 1.03 | 0.997 | 1 | 1.02 | 0.926 | 0.9 | 0.972 | 1.03 | 1.17 | 1.03 | 0.998 | 0.956 | 0.93
15 | c1ccc2c(c1)Cc1ccccc1-2 | 1.04 | 1.02 | 1 | 1.03 | 1.04 | 1 | 1 | 0.925 | 1.01 | 1.01 | 1.01 | 1.03 | 1 | 1 | 1.03 | 1.05 | 1.05 | 1.05 | 0.962 | 1.02
16 | COC(=O)c1ccc(C(F)(F)F)nc1S(=O)(=O)[N-]C(=O)Nc1nc(OC)cc(OC)n1.[Na+] | 0.963 | 1.01 | 0.997 | 1.01 | 0.908 | 0.993 | 0.978 | 0.938 | 1.05 | 1.03 | 0.979 | 0.983 | 0.966 | 0.961 | 0.965 | 0.986 | 0.921 | 1.07 | 1 | 0.974
